# Measured values as given in PubChem BioAssay (NCI).
# This is part of a sample that, as a whole, favours compounds with a hit. Of some 83,000 tested, about 20% had one in any assay.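 Compound tested at a single concentration for 48 hours in 96-well plates; a percent growth value below 10 was scored as active.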 Activity calls are given as the source filed them.
# System: SF-295 CNS
# Assay: NCI-60 one-dose screen, 48 h (100 = growth as untreated, 0 = no growth, -100 = all killed)
# Conditions: 10 µM unless noted
row,SMILES,growth
1,Clc1cccc(Cl)c1Nc1ccc2nnc(-c3ccncc3)n2n1,96% (inactive)
2,CC(C)(C)[Si](C)(C)OC1[C@@H](CNC(=O)NC(=O)CCl)O[C@@H](n2cnc3c(N)ncnc32)[C@H]1O[Si](C)(C)C(C)(C)C (stereo partly specified),-57.4% (active)
3,CC(C)(C)[Si](C)(C)OC1[C@@H](COC(=O)NC(=O)CCl)O[C@@H](n2cnc3c(N)ncnc32)[C@H]1O[Si](C)(C)C(C)(C)C (stereo partly specified),45.7% (inactive)
4,COc1ncnc2c1ncn2C/C(Br)=C(\Br)CCl,97.2% (inactive)
5,O=C1c2ccccc2C(=O)c2c(Nc3ccc(CCO)cc3)ccc(O)c21,50.2% (inactive)
6,COc1ccccc1CNCCCCCCCCCCCCN1C(=O)c2ccc3c4c(ccc(c24)C1=O)C(=O)N(CCCCCCCCCCCCNCc1ccccc1OC)C3=O,49.4% (inactive)
7,CC(=O)c1cc(C)c(OC(=O)c2ccccc2)c(C)c1,107% (inactive)
8,COC(=O)/C=C1/CCC2C3CCC4=CC(=O)C(Br)CC4(C)C3C(=O)CC12C (stereo unspecified),95.4% (inactive)
9,O=c1[nH]c(-c2ccccn2)nc2sc3c(c12)CCCCCC3,-6% (active)
10,CCCCCn1c(=N)n(CC(O)COc2cccc(C)c2)c2ccccc21 (stereo unspecified),-27.4% (active)
11,CC1SC(c2cccc(Oc3ccccc3)c2)N(CCc2cccs2)C1=O (stereo unspecified),-35.6% (active)
12,CC(C)(C)[Si](C)(C)OC1[C@@H](COC(N)=O)O[C@@H](n2cnc3c(N)ncnc32)[C@H]1O[Si](C)(C)C(C)(C)C (stereo partly specified),118% (inactive)
13,COc1ccc(-c2csc3c2-n2cccc2C3=O)cc1O,-31.7% (active)
14,O=c1[nH]c(-c2ccncc2)nc2sc3c(c12)CCCCCC3,53.2% (inactive)
15,COc1ccc(-n2c(SCc3cc(OC)c(OC)c(OC)c3)nc3ccc(C)cc3c2=O)c(OC)c1,6.35% (active)
16,Fc1ccccc1Nc1ccc2nnc(-c3ccncc3)n2n1,112% (inactive)

row,SMILES,growth
1,CC(C)(C)[Si](C)(C)OC1[C@@H](O[Si](C)(C)C(C)(C)C)[C@@H](CNC(=O)NC(=O)C(F)(F)F)O[C@H]1n1cnc2c(NC(=O)Nc3ccccc3)ncnc21 (stereo partly specified),69.5% (inactive)
2,Cc1ccc(N=c2nc3sc4c(C)ccc(C)c4n3c(N)c2C#N)cc1,91.1% (inactive)
3,CCOC(=O)C1=C(C)N2C(=NC3=C(CCCC/C3=C\c3ccccc3)C2c2ccccc2)S1 (stereo unspecified),74% (inactive)
4,CCN1CCN(C(=S)SCC(=O)Nc2nc3ccc(OC)cc3s2)CC1,121% (inactive)
5,Oc1ccccc1/C=N/Nc1nc2ccccc2s1,27.9% (inactive)
6,CC(=O)Nc1ccccc1-c1n[nH]c(=O)[nH]c1=O,98.1% (inactive)
7,Oc1ccc2ccccc2c1C1NN=C(c2ccccc2)S1 (stereo unspecified),-8.68% (active)
8,O=c1c2c(=NCCN3CCCC3)cc3c(=O)n(CCCN4CCOCC4)c(=O)c4ccc(c(O)n1CCCN1CCOCC1)c2c4-3,1.07% (active)
9,COc1ccccc1-n1c(SCc2cc(OC)c(OC)c(OC)c2)nc2ccc(Cl)cc2c1=O,31.9% (inactive)
10,Nc1c(Br)cc(Br)cc1-c1n[nH]c(=O)[nH]c1=O,98% (inactive)
11,O=c1nc(NO)[nH]c(=O)n1Cc1ccccc1,93.7% (inactive)
12,CC[Si](CC)(CC)OC1[C@@H](O[Si](CC)(CC)CC)[C@@H](CNC(=O)NC)O[C@H]1n1cnc2c(NC(=O)Nc3ccccc3)ncnc21 (stereo partly specified),59% (inactive)
13,COc1ccc(C2SC(C)C(=O)N2CCc2cccs2)cc1OC (stereo unspecified),75.5% (inactive)
14,c1ccc2cc(Cn3c(-c4ccc5ccccc5c4)[n+](Cc4ccc5ccccc5c4)c4ccccc43)ccc2c1,-79.1% (active)
15,COc1cc2nc(SCc3cc(OC)c(OC)c(OC)c3)n(-c3ccccc3OC)c(=O)c2cc1OC,73.8% (inactive)
